Laboratory results from the supplement of paper PMC6897291.

Test system: RIVA
Test: growth inhibition by drug plus 177Lu-lilotomab satetraxetan (1 - RLU/untreated control) (fraction); higher = stronger inhibition
Details: 177Lu-lilotomab satetraxetan 0.5 ug/ml
Description: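 RIVA (RI-1) ABC-DLBCL cells were pretreated or not for 18 h with 0.5 ug/ml 177Lu-lilotomab satetraxetan (600 MBq/mg), washed and seeded (3000 cells/well) on 384-well plates pre-printed with the Selleck Cambridge Cancer Compound library. Viability was read by RealTime-Glo luminescence on days 3-6 after seeding. Effect = 1 - RLU/mean RLU of the 48 untreated no-drug control wells per plate; Bliss score = (M-E)/(1-Fa).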

Structure (SMILES) | growth inhibition by drug plus 177Lu-lilotomab satetraxetan (10 nM, time (day): 3) | growth inhibition by drug plus 177Lu-lilotomab satetraxetan (10 nM, time (day): 4) | growth inhibition by drug plus 177Lu-lilotomab satetraxetan (10 nM, time (day): 5) | growth inhibition by drug plus 177Lu-lilotomab satetraxetan (10 nM, time (day): 6) | growth inhibition by drug plus 177Lu-lilotomab satetraxetan (100 nM, time (day): 3) | growth inhibition by drug plus 177Lu-lilotomab satetraxetan (100 nM, time (day): 4) | growth inhibition by drug plus 177Lu-lilotomab satetraxetan (100 nM, time (day): 5) | growth inhibition by drug plus 177Lu-lilotomab satetraxetan (100 nM, time (day): 6)
CC(O)(CS(=O)(=O)c1ccc(F)cc1)C(=O)Nc1ccc(C#N)c(C(F)(F)F)c1 (stereo not given) [Bicalutamide (Casodex)] | 0.401 | 0.506 | 0.542 | 0.556 | 0.351 | 0.443 | 0.458 | 0.432
CCC1(c2ccc(N)cc2)CCC(=O)NC1=O (stereo not given) [Aminoglutethimide (Cytadren)] | 0.446 | 0.523 | 0.538 | 0.547 | 0.226 | 0.376 | 0.379 | 0.408
CN(C)CCN(C)CCc1ccc(Cl)c(Cl)c1 | 0.215 | 0.408 | 0.459 | 0.48 | 0.0519 | 0.192 | 0.22 | 0.211
O=C(O)c1nn(Cc2ccc(Cl)cc2Cl)c2ccccc12 [Lonidamine] | 0.616 | 0.624 | 0.644 | 0.656 | 0.309 | 0.446 | 0.459 | 0.45
N.N.[Cl][Pt][Cl] [Cisplatin] | 0.539 | 0.565 | 0.592 | 0.599 | 0.463 | 0.526 | 0.544 | 0.57
